We go through 40 compounds from PubChem BioAssay (Tox21).

“And” between values parts separate entries of the source, which are not always exact repeats. Equal entries are not always repeated. Inconclusive results are not listed. A call without a number means that no potency is given here. The source made the active and inactive calls. The call rests on the fitted dose curve; in most records, active means well fitted cell-killing curve with a large enough effect in the repeat runs; inconclusive means weak or mixed curves, or effect the other way; inactive means flat fitted curve, though single readings scatter.
Potency means the concentration at half of the fitted maximal effect.

The assay can be described thus: qHTS assay to identify small molecule antagonists of the androgen receptor (AR) signaling pathway using the MDA cell line - cell viability counter screen (AID 743041; further: nearly all actives have a fitted effect of over 45% in size). The note with it: MDA-kb2 viability, CellTiter-Fluor, 16 h, cells co-treated with R1881 androgen agonist; series mostly up to 70.3 µM. The text has this: National Center for Advancing Translational Sciences [NCATS]
NIH Chemical Genomics Center [NCGC]
U.S. Environmental Protection Agency [EPA]
National Institutes of Environmental Health Sciences [NIEHS]
National Toxicology Program [NTP]
U.S. Food and Drug Administration [FDA]
Androgen receptor (AR), a nuclear hormone receptor, plays a critical role in AR-dependent prostate cancer and other androgen related diseases. Endocrine disrupting chemicals (EDCs) and their interactions with steroid hormone receptors like AR may cause disruption of normal endocrine function as well as interfere with metabolic homeostasis, reproduction, developmental and behavioral functions. To identify the compounds that inhibit AR signaling, MDA-kb2 AR-luc cell line (from ATCC, deposited by Wilson et al.) was used to screen the Tox21 10K compound library. MDA-kb2 AR-luc cell line is human breast carcinoma cell line that was stably transfected with a luciferase reporter gene under control of the MMTV promoter containing response elements for both androgen receptor (AR) and glucocorticoid receptor (GR). The cytotoxicity of the Tox21 compound library against the MDA-kb2 AR-luc cell line was tested in parallel by measuring the cell viability using CellTiter-Fluor assay (Promega, Madison, WI) in the same wells.
Tox21 Assay Protocol Summary:
MDA-kb2 AR-luc cells were dispensed at 3,000 cells/4 uL/well of culture medium into white wall/solid-bottom 1536-well plates using a Multidrop Combi (ThermoFisher Scientific, Waltham, MA) dispenser. After the assay plates were incubated at a 37C and 0% CO2 for 5 hr, 23 nL of compounds dissolved in DMSO, positive controls or DMSO only was transferred to the assay plate by a Pintool station (Kalypsys, San Diego, CA), followed by addition of 1 uL of agonist (R1881) in culture medium using a Bioraptr Flying Reagent Dispenser (FRD) workstation (Beckman Coulter, Indianapolis, IN, USA). The plates were incubated at a 37C and 0% CO2 for 16 h. After 15.5 h incubation, 1uL of CellTiter-Fluor reagent (Promega) was added using a Bioraptr FRD to each plate for measuring cytotoxicity. The fluorescence intensity was quantified on a ViewLux plate reader (PerkinElmer, Shelton, CT) following 30 min incubation at 37C and 0% CO2.
On the technique in general: qHTS replaces the single test concentration by a dilution series.
With `C[N+](C)(C)CCOC(=O)C(O)(c1ccccc1)c1ccccc1`, the Potency entry was “inactive”.

Take `O=C(N[C@H]1CN2CCC1CC2)c1ccc2c(c1)OCCO2`: the Potency result was “inactive”.

For the compound `O=S(=O)(Cl)Cl`, the Potency entry was “inactive”.

`CCOC(=O)NC(O)C(Cl)(Cl)Cl` (stereo not given): the Potency result is “inactive”.

With `CCCC1CCCCN1` (stereo not given), the Potency result is “inactive”.

As to `CC(=O)OC(c1ccccc1)C(Cl)(Cl)Cl` (stereo not given), the Potency entry is “inactive”.

With `CC[N+]1(C)CCCC(OC(=O)C(O)(c2ccccc2)c2ccccc2)C1` (stereo not given), the Potency result was “inactive”.

Take `C=CC(=O)NC(C)(C)CC(C)=O`: the Potency entry was “inactive”.

As to `CCCCC(CC)CO[N+](=O)[O-]` (stereo not given), the Potency entry was “inactive”.

Turning to `CC(C)OC(=O)Cc1ccccc1`, the Potency entry was “inactive”.

In the case of `Clc1ccc2ccccc2c1`, the Potency entry is “inactive”.

For the compound `[Cl-].[Cl-].[Hg+2]`, the Potency is 24.8 µM (active) and 54.2 µM (active) and 61.1 µM (active).

As to `c1ccc2c(c1)sc1ccccc12`, the Potency result was “inactive”.

As for `CCN(C(C)=O)c1cccc(-c2ccnc3c(C#N)cnn23)c1`, the Potency entry was “inactive”.

For the compound `Clc1ccccc1`, the Potency result was “inactive”.

Regarding `NP(N)(=O)NC(=O)c1ccc(F)cc1`, the Potency result is “inactive”.

As to `C[N+](C)(C)CC1CO1` (stereo not given), the Potency result was “inactive”.

Consider `CN[C@@H](C)[C@H](O)c1ccccc1`, for which the Potency result was “inactive”.

As to `O=C(O)COc1cc(Cl)c(Cl)cc1Cl`, the Potency entry is “inactive”.

Regarding `C=CCc1ccccc1O`, the Potency result was “inactive”.

Consider `CC(C)(C)OOC(C)(C)CCC(C)(C)OOC(C)(C)C`, for which the Potency result is “inactive”.

For `CN1C(=O)CN=C(c2ccccc2)c2cc([N+](=O)[O-])ccc21`, the Potency result is “inactive”.

Take `O=C1CC[C@@]2(O)[C@H]3Cc4ccc(O)c5c4[C@@]2(CCN3CC2CC2)[C@H]1O5`: the Potency entry is “inactive”.

As to `CCCC[P+](CC)(CCCC)CCCC` (tested in a mixture with another compound), the Potency result was “inactive”.

With `CN1C[C@H](C(=O)N[C@]2(C)O[C@@]3(O)[C@@H]4CCCN4C(=O)[C@H](Cc4ccccc4)N3C2=O)C=C2c3cccc4[nH]cc(c34)C[C@H]21`, the Potency result was “inactive”.

`CCCCC#N`: the Potency entry was “inactive”.

`OCCCl`: the Potency entry is “inactive”.

Regarding `FC(F)OC(F)(F)C(F)Cl` (stereo not given), the Potency entry was “inactive”.

Turning to `COC1CC(=C(c2cccs2)c2cccs2)C[N+](C)(C)C1` (stereo not given), the Potency result was “inactive”.

For the compound `Cc1nc(N(C)C)nc(OC(=O)N(C)C)c1C`, the Potency result is “inactive”.

Consider `CC(Cl)C(=O)O` (stereo not given), for which the Potency result was “inactive”.

With `CCOP(=O)(SC(C)CC)N1CCSC1=O` (stereo not given), the Potency entry was “inactive”.

Take `COc1ccc(C(=O)c2c(C)n(CCN3CCOCC3)c3ccccc23)cc1`: the Potency result is “inactive”.

Take `Clc1ccc(Cl)c(Cl)c1`: the Potency result was “inactive”.

For the compound `COC(=O)Cc1ccccc1`, the Potency entry was “inactive”.

With `O=P(OCC(Br)CBr)(OCC(Br)CBr)OCC(Br)CBr` (stereo not given), the Potency result is “inactive”.

As for `C[N+]1(CCF)[C@@H]2CC[C@H]1CC(OC(=O)C(O)(c1ccccc1)c1ccccc1)C2` (stereo not given in full), the Potency result was “inactive”.

As to `O=C(O)c1cc(I)cc(I)c1I`, the Potency result is “inactive”.

With `C=CCOCC1CO1` (stereo not given), the Potency result was “inactive”.

As to `CON(C)C(=O)Nc1ccc(Cl)cc1`, the Potency result is “inactive”.
